Hits are enriched below; roughly 4.2% of the tested compounds scored in any of these assays.
SW480 rerep = A quantitative high throughput screen for small molecules that induce DNA re-replication in SW480 colon adenocarcinoma cells; SW480 DNA re-replication, Hoechst DNA content imaging, 48 h; actives 1.8% (n = 340,000); Potency, µM (titrated, usually from 46.1 µM), for the others: top-dose re-replication activation, most hits filed as activators; AID 624297, 2012; note: % of control where 0% means no effect; nearly all actives have a fitted effect of over 55% in size
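Treated cells incubate 48 hr (37 C, 5% CO2), are stained 40 min with Hoechst, and nuclear fluorescence is enumerated; a rise in nuclei with high DNA signal marks re-replication.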
A-T KAP1 phos = qHTS Assay for Identifying a Potential Treatment of Ataxia-Telangiectasia; F2112 A-T fibroblasts, KAP-1 phosphorylation AlphaLISA; neocarzinostatin DNA damage 30 min before lysis; AID 485349, 2010; actives 0.19% (n = 320,000); Potency, µM (top dose mostly 57.5 µM), for the others: top-dose activation, most hits filed as activators; note: % of control where 0% means no effect; nearly all actives have a fitted effect of over 45% in size
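hTERT-immortalized A-T patient fibroblasts (F2112), 500 cells/well in OPTI-MEM, 1% FBS, got compounds for 60 min, then NCS for 30 min at 37C. Lysates were then assayed for phospho-KAP-1 by AlphaLISA (anti-pKAP1 donor, anti-KAP1 acceptor beads), 6 hr at 25C.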
a7 integrin act = qHTS for Activators of Integrin-Mediated Alleviation for Muscular Dystrophy; actives 0.064% (n = 350,000); Potency, µM (highest dose often 38.3 µM), inactives show top-dose activation, usual class: activators; alpha7betagal myoblasts, beta-gal FDG fluorescence, 48 h;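 note: 100% = response of the positive control SU9516; nearly all actives have a fitted effect of over 60% in size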
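Alpha7betagal+/- myoblasts (passage 13) were plated 16-24 hr, then exposed to compounds (1:260 dilution of DMSO stock) for 48 hours at 37C. After MPER lysis, β-galactosidase reporter activity was read as FDG fluorescence (ex 480/em 540) after 30 minutes.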
Mito fusion act = qHTS Assay for Small Molecule Inhibitors of Mitochondrial Division or Activators of Mitochondrial Fusion | AID 485298, 2010 | actives 0.23% (n = 320,000) | S. cerevisiae fusion-defective mutant growth rescue, CellTiterGlo 48 h | Potency, µM (series often up to 46.1 µM), without a hit: top-dose growth rescue (activation), actives largely listed as activators; note: % of control where 0% means no effect; nearly all actives have a fitted effect of over 45% in size
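Compounds are tested for their ability to restore growth of mitochondrial fusion-defective yeast strains at non-permissive 37C in YPEG medium over 48 hours. Viability is quantified by luciferase luminescence.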
MCF10A rereplic = A quantitative high throughput screen for small molecules that induce DNA re-replication in MCF 10a normal breast cells. MCF 10A DNA re-replication, Hoechst nuclear intensity, 48 h. Potency, µM (top dose mostly 46.1 µM), for the others: at the top dose activity, positive = re-replication, actives largely listed as activators. actives 2.9% (n = 350,000); note: % of control where 0% means no effect; nearly all actives have a fitted effect of over 50% in size
* marks the source's active call; other numbers are inactive results; ? = inconclusive; . = no result given; ! = not confirmed by another sample; [ ] = dose if it differs, or a comment. Calls come from the whole dose curve; as a rule, active = well fitted activation curve with a large enough effect; inconclusive = small, poorly fitted or top-dose-only effect; inactive = no such curve, though single readings can be large or run the other way. Potency is the fitted concentration of half-maximal effect.

SMILES	SW480 rerep	A-T KAP1 phos	a7 integrin act	Mito fusion act	MCF10A rereplic
CC(=O)N(CCC(Cc1ccccc1)c1ccc2c(c1)OCO2)Cc1ccc(Cl)cc1 (stereo not given)	?	18%	2%	?	16µM*
C=CC[C@H](CC(=O)NCCO)C(=O)N[C@@H](COC(=O)[C@@H](CC=C)Cc1ccc(F)cc1)Cc1ccccc1	-1%	-3%	-7%	.	5%
Cc1ccc2c(n1)sc1c(-c3ccccc3)c(C#N)c(N)nc12	7.3µM*	8%	0%	-1%	5µM*
Cc1cc(/C=C2\C(=N)N3N=C(S(C)(=O)=O)SC3=NC2=O)c(C)n1Cc1ccccc1	?	8%	20%	5%	21µM*
C=CCNC(=S)N/N=C/c1ccc(OCc2ccccc2Cl)cc1	7.3µM*	-4%	-12%	0%	?
CC(C)(c1ccccc1)c1ccc(OCC(O)CN2CCCC2)cc1 (stereo not given)	16µM*	2%	-49%	-12%	?
COc1cccc2cc(CC(=O)c3ccccc3)c(=O)oc12	15%	0%	58%	-3%	-3%
CCOC(=O)COc1cc(N)c(Cl)cc1Cl	-2%	0%	0%	-6%	6.5µM*
CN(C)c1ccc(/C=C/c2nc3ccccc3s2)cc1	9.2µM*	-1%	25%	-18%	?
COc1c(C=NNC(N)=O)c(OC)c(OC)c2c1CCO2	0%	.	20%	.	-22%
COC(=O)C1=C(C)NC2=C(C(=O)CCC2)C1c1cn(Cc2ccc(Cl)cc2Cl)nc1-c1ccccc1 (stereo not given)	?	4%	1%	1%	?
CCN(CC)CCCNC(=O)C1CCC(CNS(=O)(=O)c2c(C)cc(C)cc2C)CC1 (stereo not given)	-7%	-18%	-72%	20%	21µM*
Cc1cc(C2=NNC(=Nc3ccc(S(=O)(=O)N4CCOCC4)cc3)SC2)c(C)n1C	-59%	32µM*	-5%	7%	1%
S=C(Nc1ccccc1Cl)N1CCCCCC1	1%	-1%	5%	-8%	-17%
COC(=O)C(C(=O)OC)C(CC(=O)c1ccc(C)cc1)c1cc(OC)c(OC)c(OC)c1 (stereo not given)	20%	-9%	-44%	-10%	?
CCOc1cccc2cc(-c3nc4ccc(C(=O)O)cc4[nH]3)c(=O)oc12	.	9%	.	-4%	.
COc1ccc(OC)c(NC(=O)c2ccc(Cl)cc2)c1	-5%	0%	1%	15%	3%
N#Cc1c(SCC(=O)Nc2nccs2)sc2c(O)cc(=O)[nH]c12	-8%	-4%	18%	-5%	0%
Cc1ccccc1-n1c(C)n[nH]c1=S	15µM*	-3%	?	-4%	9.2µM*
O=C(Cc1csc(Nc2nc(=S)[nH]c3ccccc23)n1)NCc1ccc(Cl)cc1	?	-12%	11%	-7%	16µM*
NS(=O)(=O)c1ccc(N2N=C(c3ccccc3)CC2c2ccccc2Br)cc1 (stereo not given)	12µM*	21%	28%	.	?
COc1ccc(OC)c(/C=C2\SC(N3CCCC(C)C3)=NC2=O)c1 (stereo not given)	28%	13%	7%	13µM*	?
C=CC(C)(C)c1c(O)c(CC=C(C)C)c(O)c2c(=O)c3ccc(O)c(O)c3oc12	?	.	-42%	.	23µM*
Cc1ccc(/C=N/NC(=O)c2cc(-c3ccccc3)nc3ccccc23)o1	?	-17%	-20%	-1%	5.8µM*
Cc1ccc(O)c(NC(=S)NC(=O)c2ccc(-c3ccc(Cl)cc3)o2)c1	26%	.	-40%	.	6.5µM*
SMILES	SW480 rerep	A-T KAP1 phos	a7 integrin act	Mito fusion act	MCF10A rereplic
O=[N+]([O-])c1ccc(CSc2nnc(SCc3ccccc3)s2)cc1	-9%	2%	-14%	12%	6.5µM*
Cc1ccc2nc(N3C(=O)C(O)=C(C(=O)c4cc5ccccc5o4)C3c3cccs3)sc2c1 (stereo not given)	19%	-1%	-8%	1%	5.8µM*
COc1ccc(-n2c(C)cc(C(=O)CN3C(=O)C(=O)N(Cc4ccccc4)C3=O)c2C)cc1	8%	-16%	-33%	18%	5.8µM*
O=C(Nc1cccc(-c2csc(Nc3ccccc3)n2)c1)c1cc([N+](=O)[O-])cc(C(F)(F)F)c1	20%	11%	17%	-1%	-6%
Cc1ccc(S(=O)(=O)NCCC(=O)NCC(c2ccc(F)cc2)N2CCOCC2)cc1 (stereo not given)	-11%	4%	6%	5%	-4%
CSc1ccc(/C=N/n2c(COc3ccccc3)n[nH]c2=S)cc1	-5%	-9%	2%	-13%	16%
Cc1cc(C)c2cccc(NC(=S)NC(=O)c3ccccc3)c2n1	4.1µM*	-1%	0%	-1%	19%
CC(=O)c1c(-c2ccccc2)[nH]c2ccccc12	?	7%	-15%	-9%	16µM*
CCCCn1c(O)c(/C=C2\C=NN=C2c2ccccc2)sc1=S	?	?	-64%	4%	10µM*
CCOc1ccc(C(=O)Nc2ccccc2N2CCOCC2)cc1	-1%	-8%	0%	2%	12%
CN(C)C(CNC(=O)c1cccc(S(=O)(=O)NCc2ccccc2)c1)c1ccccc1 (stereo not given)	6.5µM*	-9%	3%	2%	?
CC(O)(Cc1ccccn1)Cc1ccccn1	-4%	.	-14%	.	-24%
CC(C)c1ccc(NC(=O)CSC(C)c2nc3ccccc3c(=O)[nH]2)cc1 (stereo not given)	-6%	4µM*	10%	1%	-3%
COc1cc(C(=O)N/N=C/c2ccc(OC(=O)c3ccccc3)c(OC)c2)ccc1O	21µM*	-5%	-25%	-1%	-31%
CCOC(=O)c1c(NC(=O)C(C)N2CCN(C(=O)c3ccco3)CC2)sc2c1CCCC2 (stereo not given)	21%	-1%	-33%	15%	15µM*
CCCSS/C(CCO)=C(/C)N(C=O)Cc1cnc(C)nc1N	?	.	.	.	13µM*
Cc1cccc(Oc2nc(CN3CCOCC3)nc3sc4c(c23)CCCC4)c1	3%	14%	-16%	?	?
O=C(O)Cn1cc(C(=S)N2CCOCC2)c2ccccc21	-3%	8%	13%	0%	1%
Cc1ccc(OCCCCN(C)Cc2ccccc2)c(Br)c1	?	17%	-50%	?	?

Compound activity deposited in PubChem by National Center for Advancing Translational Sciences (NCATS).
